Hits are enriched below; roughly 21% of the tested compounds scored in any of these assays.
CHX counter = counter-screen hit for Shiga toxin inhibitors, cycloheximide | cell reporter, cycloheximide protein synthesis inhibition counterscreen | AID 2314 | hit rate 12% among 300,000 | max response, %; in the data active = max response mostly above about 13%, no sharp cut-off; inactive = mostly below about 14%; note: read at 38.3 µM for the half of the compounds with a filed dose; 0% is about no effect
Sm TGR inh = blocks Schistosoma mansoni thioredoxin glutathione reductase; Potency, µM (top dose mostly 114 µM), inactives show top-dose activity change, negative = inhibition, usual class: inhibitors; purified TGR, DTNB reduction, TNB absorbance 405 nm; hit rate 3% among 360,000; note: potency is the fitted concentration of half-maximal effect; % is set by controls: 0 for no effect and ±100 for the full control effect; nearly all actives have a fitted effect of over 60% in size
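TGR 20 nM + NADPH 100 uM (dispensed conc.), cpd preinc 15 min RT; start with NADPH (500 uM addition) then DTNB (15 mM addition). Kinetic TNB absorbance, 405 nm filter. Four-parameter Hill fit across titration.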
Pf growth 96h = P. falciparum growth inhibition at 96 hour, primary screen for plastid delayed-death inhibitors. P. falciparum luciferase reporter growth, 96 h. Potency, µM (top dose mostly 28.7 µM), inactives show top-dose activity change, negative = inhibition, actives largely listed as inhibitors. hit rate 6.9% among 320,000. AID 504834; note: potency is the fitted concentration of half-maximal effect; % is set by controls: 0 for no effect and ±100 for the full control effect
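Delayed-death screen, second-generation endpoint: infected erythrocytes, 2% hematocrit, 0.05% parasitemia final; 96 hours at 37 C, 5% CO2; luciferase detection reagent; luminescence decrease equals reduced growth.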
NS1 inh = blocks influenza NS1 protein function. Potency, µM (highest dose often 46.1 µM), inactives show top-dose activity, positive = more growth. hit rate 0.4% among 270,000; calls by dose curve; note: potency is the fitted concentration of half-maximal effect; actives are rising curves; nearly all actives have a fitted effect of over 50% in size
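S. cerevisiae expressing influenza A NS1, grown in glucose, washed, then diluted 1:100 into pH 6.0 -URA galactose medium with 23 nl compound. Growth recovery read as OD600; NS1-free strain serves as control.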
Shiga inhibitor = inhibitors of Shiga toxin in Vero cells; hit rate 9.2% among 290,000; Vero cells, Shiga toxin protein synthesis inhibition reporter; inhibition, % at 38.7 µM; in the data active = inhibition mostly above about 28%, no sharp cut-off; inactive = mostly below about 43%; note: 0% is about no effect
Pf growth 48h = inhibits P. falciparum growth in the first generation, 48 h. P. falciparum luciferase growth in erythrocytes, 48 h. Potency, µM (highest dose often 28.7 µM), for inactives: at the highest dose activity change, negative = inhibition, most hits filed as inhibitors. hit rate 5.9% among 310,000. AID 504832; note: potency is the fitted concentration of half-maximal effect; % is set by controls: 0 for no effect and ±100 for the full control effect
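Luminescence readout; reporter = integrated firefly luciferase in P. falciparum. RBC culture at 2% hematocrit, 0.1% parasitemia final, 37 C/5% CO2; decreased signal taken as growth inhibition.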
Starred values were filed as active, the others as inactive; ? = inconclusive; . = no result shown; [ ] = remark or other dose. Unless noted, calls come from the whole dose curve; as a rule, active = well fitted curve in the direction sought with a large enough effect; inconclusive = small, poorly fitted or top-dose-only effect, or another doubt; inactive = no such curve, though single readings can be large; an effect the other way counts as inactive or inconclusive.

SMILES	CHX counter	Sm TGR inh	Pf growth 96h	NS1 inh	Shiga inhibitor	Pf growth 48h
COc1ccc2[nH]c(C(O)(Cc3cccnc3)Cc3cccnc3)cc2c1	-6	-8%	?	-5%	-8	-7%
CC(Cc1cccs1)NC(=O)c1cccs1 (stereo not drawn)	33*	0%	144%	.	74*	41%
Nc1c(C(=O)NCc2ccco2)nnn1CC(=O)Nc1ccc2c(c1)OCO2	-4	0%	?	.	-11	12µM*
Cc1cccc(N2CCN(C(c3ccccc3)c3nnc(-c4ccccc4Cl)o3)CC2)c1C (stereo not drawn)	.	7%	.	.	.	.
CC1O[C@@H]2O[C@](O[C@H](C)CC[C@@H](C)O)(c3ccccc3)O[C@@H]2C[C@H]1O (stereo partly drawn)	.	-4%	83%	.	.	-2%
CCn1c(=S)sc2c(=O)n(CC(=O)Nc3cccc(OC)c3)c(C)nc21	-2	3%	30%	-11%	-12	34%
COc1ccc(OC)c(NC(=O)C(CCSC)NS(=O)(=O)c2cccs2)c1 (stereo not drawn)	-6	-15%	109%	-3%	-7	11%
NCCOc1ccccn1	.	.	.	13%	.	.
CC1=C(C(=O)Nc2cccnc2)C(c2ccccc2)n2nc(SCc3ccccc3F)nc2N1 (stereo not drawn)	.	-9%	.	.	.	.
Cc1ccc2c(c1)c1c3n2CCCN(Cc2ccccc2)C3CCC1 (stereo not drawn)	-6	1%	.	2%	-20	0.93µM*
CCc1cc2c(NCCC(=O)O)ncnc2s1	-4	-22%	12µM*	-7%	-2	18%
COc1ccc2[nH]c(=O)c(NC(N)=S)nc2c1	7	2%	-10%	-4%	5	33%
COc1cc2c(cc1OC)C1=NC(=O)CN1C(SCc1ccccc1C)=N2	-3	8%	12µM*	29%	-6	?
CN1N=C(/C=C/c2ccccc2)CCC1=O	28*	7%	139%	.	88*	141%
c1ccc(-c2ccc(OCCN3CCCC3)cc2)cc1	32*	.	.	.	52*	.
Nc1oc2ccccc2c(=O)c1C=O	3	2%	53%	-3%	1	19%
NC(=O)[C@@H]1CCCN1Cc1ccc2c(c1)OCO2	.	.	.	-7%	.	.
Cc1ccc(-c2nc(CN(C)Cc3cccc4cnccc34)c(C)o2)s1	10	?	13µM*	-3%	-7	?
CCCNS(=O)(=O)c1ccc(OCC(=O)Nc2ccc3c(c2)OCO3)cc1	-3	.	4%	2%	-9	?
O=C(NCCc1ccc(Cl)cc1)C1CCC(=O)N1Cc1ccc(F)cc1 (stereo not drawn)	-6	-13%	?	-5%	-12	.
CC(C)(C)C(=O)COC(=O)c1cc2ccccc2cc1O	25*	-3%	.	4%	39	50%
CCN1C(=O)CC2(C[N+]3(C)CCC2CC3)C1=O (stereo not drawn)	-2	6%	-1%	13%	-8	-9%
COC(=O)c1ccc2nc(-c3ccc4c(c3)OCO4)cn2c1	40*	7%	205%	0%	69*	110%
CN(C)S(=O)(=O)c1cccc(NC(=S)N/N=C/c2cccc(O)c2)c1	18	.	?	-1%	36	?
CCCCn1c(N)c(N(CCOC)C(=O)CSCc2c(C)noc2C)c(=O)[nH]c1=O	-6	79µM*	-11%	2%	-4	?
SMILES	CHX counter	Sm TGR inh	Pf growth 96h	NS1 inh	Shiga inhibitor	Pf growth 48h
Cc1ccc(NC(=O)c2ccccc2Cl)c(Cl)c1	42*	-3%	82%	-59%	69*	.
CCCCN(C(C)=O)c1c(N)n(CCC)c(=O)n(CC(=O)Nc2cc(Cl)cc(Cl)c2)c1=O	9	-4%	0%	.	-5	-13%
CCOC(=O)c1ccc2[nH]c3c(c2c1)CCCC3O (stereo not drawn)	24*	-4%[57.1 µM]	27%	-5%	35	30%
Cc1cccc(C)c1NC(=O)NC1(C(=O)NCCN2CCOCC2)CCCCC1	1	-3%	2%	.	30	-14%
CCOCCn1c(CN2CCN(C(c3ccccc3)c3ccccc3)CC2)nc2c1c(=O)n(C)c(=O)n2C	-4	-4%	-10%	-3%	5	1.5µM*
Cc1ccccc1/C(N)=N/OC(=O)c1ccc(F)cc1	47*	-3%	?	-62%	107*	-39%

From PubChem BioAssay
